Source: PubChem BioAssay
USP1 inh: USP1/UAF1 (human) deubiquitinase inhibition. O94782. recombinant USP1/UAF1, Ub-Rhodamine cleavage fluorescence. Potency, µM (top dose mostly 57.1 µM), without a hit: at the highest dose activity change, negative = inhibition, actives largely listed as inhibitors. hit rate 0.23% among 390,000. AID 743255; further: potency means the concentration at half of the fitted maximal effect; on the % scale 0 is the no-effect control and ±100 the full control effect; nearly all actives have a fitted effect of over 60% in size
Target sequence (O94782 whole entry, looked up): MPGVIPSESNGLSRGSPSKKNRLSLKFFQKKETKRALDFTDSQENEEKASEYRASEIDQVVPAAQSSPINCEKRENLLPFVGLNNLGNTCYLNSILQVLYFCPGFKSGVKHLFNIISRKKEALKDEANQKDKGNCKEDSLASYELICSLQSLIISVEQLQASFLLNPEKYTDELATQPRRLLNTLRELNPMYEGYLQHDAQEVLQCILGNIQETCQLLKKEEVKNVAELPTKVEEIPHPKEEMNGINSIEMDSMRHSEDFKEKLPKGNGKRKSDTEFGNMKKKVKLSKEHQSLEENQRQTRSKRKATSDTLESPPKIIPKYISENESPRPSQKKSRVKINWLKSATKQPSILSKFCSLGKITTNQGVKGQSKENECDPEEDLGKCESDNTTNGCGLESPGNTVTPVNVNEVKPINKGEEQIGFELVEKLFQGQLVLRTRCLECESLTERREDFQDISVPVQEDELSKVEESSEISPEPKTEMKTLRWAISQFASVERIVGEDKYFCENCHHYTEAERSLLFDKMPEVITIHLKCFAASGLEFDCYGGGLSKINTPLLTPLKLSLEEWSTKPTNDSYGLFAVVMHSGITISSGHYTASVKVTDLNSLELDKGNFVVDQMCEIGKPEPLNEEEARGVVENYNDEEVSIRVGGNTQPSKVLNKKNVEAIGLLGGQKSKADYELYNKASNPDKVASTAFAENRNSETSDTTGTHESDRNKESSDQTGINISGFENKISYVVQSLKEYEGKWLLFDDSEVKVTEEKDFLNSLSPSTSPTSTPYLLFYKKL
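USP1/UAF1 complex (1 nM) preincubated 15 min at room temperature with compound, then Ub-Rho substrate (150 nM final) added. Kinetic fluorescence at 480/540 nm over 6 reads at 60 s intervals; 50 mM HEPES pH 7.8, 0.5 mM EDTA, 0.1 mg/ml BSA, 1 mM TCEP, 0.01% Tween-20.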
USP2a inh: blocks human ubiquitin-specific protease USP2a. O75604. USP2 core, Ub-CHOP2 coupled fluorogenic reporter, 485/531. Potency, µM (series often up to 38.3 µM), for the others: top-dose activity change, negative = inhibition, usual class: inhibitors. hit rate 0.01% among 330,000;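 further: potency means the concentration at half of the fitted maximal effect; plate controls were DMSO wells for no effect and full inhibition by NEM control for full effect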
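Deubiquitinase activity read as fluorescence (485/531 nm) after Ub-CHOP2 cleavage activates the enterokinase reporter on its substrate; USP2 core 10nM, Ub-CHOP2 and substrate 25nM each, 30min compound preincubation then 60min RT; data normalized to NEM, curves fitted.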
PI5P4K alpha inh: PI5P4K alpha (human) kinase inhibition; PI5P4Kalpha enzyme, ADP-Glo luminescence, 60 min; stronger effect = lower value; max response, %; hit rate 1.2% among 330,000; active means max response of -50% or lower; inconclusive means between -30% and -50%; inactive means -30% or higher; further: value at the top dose of about 77 µM; on the % scale 0 is the no-effect control and ±100 the full control effect
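Quantitative HTS of the MLSMR library against PI5P4Kalpha with substrate. ATP added last at 5 microM final; room temperature, 60 minutes. Remaining ATP depleted, ADP converted and read as luminescence.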
WRN helicase inh-1: inhibitors of human WRN helicase; hit rate 0.46% among 360,000; WRN helicase unwinding, fluorescent forked duplex, kinetic; AID 651768; Potency, µM (series often up to 114 µM), without a hit: at the top dose activity change, negative = inhibition, most hits filed as inhibitors; Q14191; further: potency means the concentration at half of the fitted maximal effect; on the % scale 0 is the no-effect control and ±100 the full control effect; nearly all actives have a fitted effect of over 55% in size
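WRN at 20 nM final preincubated with compound 15 min at room temperature; reaction started with 100 nM fluorophore/quencher forked duplex oligonucleotide and 2 mM ATP final. Unwinding followed kinetically by red fluorescence (ex 525, em 598 nm).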
PLK1 PBD inh: PLK1 (human) polo-box domain binding inhibition | P53350 | Plk1 PBD binding of FITC phosphopeptide, fluorescence polarization | Potency, µM, for inactives: max response, negative = inhibition, most hits filed as inhibitors | hit rate 2.8% among 360,000 | AID 720504; further: potency means the concentration at half of the fitted maximal effect; series mostly up to about 57 µM; on the % scale 0 is the no-effect control and ±100 the full control effect; nearly all actives have a fitted effect of over 65% in size
WRN helicase inh-2: WRN helicase inhibition, cherry-pick retest. shares compounds with WRN helicase inh-1. WRN helicase DNA unwinding, fluorescence kinetic. Potency, µM (titrated, usually from 57.1 µM), inactives show at the highest dose activity, negative = inhibition, actives largely listed as inhibitors. hit rate 63% among 610. AID 720497; further: potency means the concentration at half of the fitted maximal effect; nearly all actives have a fitted effect of over 65% in size
TO DNA binding: counter-screen for WRN helicase inhibitors: DNA binding; shares compounds with WRN helicase inh-1; thiazole orange DNA binding displacement, fluorescence; Potency, µM (highest dose often 57.1 µM), without a hit: at the highest dose activity change, negative = inhibition, usual class: inhibitors; hit rate 10% among 610;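 further: drop in dye fluorescence marks compound binding to DNA; potency means the concentration at half of the fitted maximal effect; on the % scale 0 is the no-effect control and ±100 the full control effect; nearly all actives have a fitted effect of over 60% in size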
BLM counter: blocks human BLM helicase in WRN counterscreen. shares compounds with WRN helicase inh-1. Potency, µM (series often up to 57.1 µM), without a hit: at the highest dose activity change, negative = inhibition, hits mostly inhibitors. hit rate 60% among 610. Recombinant BLM helicase DNA unwinding, red fluorescence; further: potency means the concentration at half of the fitted maximal effect; nearly all actives have a fitted effect of over 60% in size
An asterisk follows results filed as active; ? = inconclusive; . = no result given; [ ] = dose if it differs, or a comment. Rows were chosen to be rich in hits. Some 3.3% of all compounds tested hit in one or more screens of this group. Unless noted, the call rests on the fitted dose curve; in most records, active means well fitted curve in the direction sought with a large enough effect; inconclusive means small, poorly fitted or top-dose-only effect, or another doubt; inactive means no such curve, though single readings can be large; an effect the other way counts as inactive or inconclusive.

SMILES	USP1 inh	USP2a inh	PI5P4K alpha inh	WRN helicase inh-1	PLK1 PBD inh	WRN helicase inh-2	TO DNA binding	BLM counter
O=S(=O)(NCC(c1cccs1)S(=O)(=O)c1ccccc1)c1ccccc1 (stereo unspecified)	-18%	.	.	.	.	.	.	.
O=C(Nc1ccc2nc(-c3ccc4nc[nH]c4c3)[nH]c2c1)c1cccs1	?	-13%	?	40µM*	-9%	22µM*	-17%	24µM*
COc1ccc(-c2cc(=O)oc3c(O)c(O)ccc23)cc1	-9%	3%	-17	13µM*	-10%	5.4µM*	-5%	3.8µM*
CCOC(=O)C1=C(C)N=c2s/c(=C/c3ccc(OCC(=O)O)c(OC)c3)c(=O)n2C1c1ccc(Cl)cc1 (stereo unspecified)	?	.	?	28µM*	6%	12µM*	465%	7.6µM*
N#Cc1c([N+](=O)[O-])cc([N+](=O)[O-])cc1S(=O)(=O)Cc1ccccc1	-28%	-2%	-8	11µM*	1.1µM*	-24%	?	-24%
O=C(O)CC(C(=O)O)N1C(=O)/C(=C/c2ccc(-c3nc4ccccc4s3)o2)SC1=S (stereo unspecified)	28µM*	5%	-11	28µM*	-8%	22µM*	151%	-14%
Clc1cccc(-c2nn3c(COc4ccccc4)nnc3s2)c1	.	-1%	.	.	.	.	.	.
Cn1cccc1Cc1nnc(SCC(=O)Nc2cccc(F)c2)n1-c1ccc(F)cc1	-6%	1%	-6	-10%	?	.	.	.
O=[N+]([O-])c1cc2ccccc2c(O)c1O	?	.	?	?	5.3µM*	12µM*	-10%	0.68µM*
CCCN(C(=O)Cn1nc(Cc2cccnc2)c2ccccc2c1=O)c1ccc(C(C)C)cc1	5%	.	.	.	.	.	.	.
COc1ccc(C2Nc3ccccc3C(=O)N2Cc2ccco2)cc1COc1ccc(N)cc1 (stereo unspecified)	.	.	.	.	.	11µM*	?	3µM*
CCO/C=C1/C(=O)N(c2ccccc2OC)C(=O)c2ccccc21	?	0%	-3	0%	-28%	.	.	.
COc1cccc(/C=C(\C#N)c2nc3ccc(C)cc3[nH]2)c1OCC(=O)O	-14%	2%	-2	?	-4%	6.8µM*	-16%	-21%
O=[N+]([O-])c1c(NCCCO)cc(Sc2nc3ccccc3s2)c2nonc12	?	1%	.	19µM*	0.95µM*	?	-15%	?
Nc1nonc1-c1nc2ccccc2n1CC(=O)N/N=C/c1ccc(-c2cccc(C(=O)O)c2)o1	-20%	-3%	-60*	40µM*	?	24µM*	?	24µM*
CN(C(=O)CSc1nc2cc(C(=O)O)ccc2c(=O)n1Cc1ccccc1)C1CCS(=O)(=O)C1 (stereo unspecified)	-18%	2%	?	-3%	-12%	.	.	.
O=C(O)c1cccc(N/N=C/c2ccc(F)c(F)c2)c1	3%	6%	-12	-2%	-25%	.	.	.
CCOC(=O)c1cc(-c2ccc(OC)cc2)n(CCC(=O)Nc2nc3ccc(OCC)cc3s2)c1C	-5%	.	.	.	.	.	.	.
CCOc1ccc(CC(=O)Nc2c(C(N)=O)oc3ccccc23)cc1OCC	-19%	-1%	-1	-14%	1%	.	.	.
CCN(c1ccccc1)c1ccc2cc(S(=O)(=O)N3CCCC3)ccc2n1	-11%	.	.	.	.	.	.	.
CC1(C)Cc2c(C#N)c(N3CCN(C(=O)c4ccccc4Cl)CC3)nc(-c3ccco3)c2CS1	-24%	-23%	-85*	35µM*	?	-13%	2%	?
COc1cc2c(cc1NC(=O)CSc1nc3ccccc3[nH]1)oc1ccccc12	-11%	2%	.	?	-3%	-23%	25%	?
CC(=O)Nc1ccc(SCC(=O)c2cc(C)ccc2C)cc1	1%	0%	1	-11%	19µM*	.	.	.
O=C1/C(=C\c2cc([N+](=O)[O-])ccc2O)SC(=S)N1Cc1ccc(Cl)cc1	?	3%	?	6µM*	-12%	5.4µM*	21%	3µM*
Cc1nc2cc(-c3ccccc3)nn2c(C)c1CCC(=O)NCc1cccc(Cl)c1	-25%	.	.	.	.	.	.	.
SMILES	USP1 inh	USP2a inh	PI5P4K alpha inh	WRN helicase inh-1	PLK1 PBD inh	WRN helicase inh-2	TO DNA binding	BLM counter
Cc1nnc(-c2cccc(Br)c2)c2cn(-c3cccc(Br)c3)nc12	-25%	1%	9	25µM*	1%	?	17%	9.6µM*
Cc1nnc(Sc2cc(NCCCO)c([N+](=O)[O-])c3nonc23)s1	14µM*	9%	-78*	22µM*	5.3µM*	?	-13%	?
Cc1cccc(C(=O)Oc2ccc(/C=N/NC(=O)c3cc(O)cc(O)c3)cc2)c1	-13%	-3%	-77*	35µM*	?	22µM*	?	14µM*
CC(=O)N1CCC(=NNS(=O)(=O)c2ccc(C)c([N+](=O)[O-])c2)CC1	-19%	0%	1	16%	-17%	.	.	.
Cc1ccc(N2CC(NC(=O)c3ccc(S(=O)(=O)N4CCCC4)cc3)CC2=O)cc1 (stereo unspecified)	-23%	.	.	.	.	.	.	.
Cc1nc(N2CCCCC2)sc1C(=O)c1cccc([N+](=O)[O-])c1	-11%	5%	-2	-29%[57.1 µM]	-12%	.	.	.
COc1ccc2cc3cc(C(=O)NCc4cccs4)oc3nc2c1	-9%	3%	-13	40µM*	-8%	24µM*	2%	15µM*
COc1ccccc1NC(=O)Cn1cc(S(=O)(=O)Cc2ccccc2)c2ccccc21	-20%	.	.	.	.	.	.	.
COc1cc(Cl)c(C)cc1NC(=O)CSCc1nc(-c2ccc(OC)c(OC)c2)no1	-18%	.	.	.	.	.	.	.
O=C(Nc1ccccc1)c1cc(-c2ccccc2Cl)no1	-20%	1%	?	12%	3.8µM*	.	.	.
CC(=O)Nc1cccc(NC(=O)CSc2cn(CC(=O)N3CCCCCC3)c3ccccc23)c1	-34%	.	.	.	.	.	.	.
COc1ccc(N2CCN(S(=O)(=O)c3ccc(OC)c(-c4noc(C)n4)c3)CC2)cc1	-16%	.	.	.	.	.	.	.
COc1cccc2c1C(=O)c1c(O)c3c(c(O)c1C2=O)CC(O)(C(=O)CO)CC3OC1CC(N(C)C)C(O)C(C)O1 (stereo unspecified)	?	.	-1	3µM*	?	17µM*	171%	27µM*
CCOC(=O)C(C)N1C(=O)S/C(=C\c2ccc(-c3ccccc3C(=O)O)o2)C1=O (stereo unspecified)	?	4%	?	25µM*	?	15µM*	-6%	22µM*
CCc1ccc(NC(=O)c2cc3nc(-c4ccc(C)cc4)cc(C(F)(F)F)n3n2)cc1	-18%	.	.	.	.	.	.	.
COc1ccc(NC(=O)c2cc3c(-c4ccc(OC)c(OC)c4)nn(C)c3s2)cc1OC	-20%	-13%	0	12µM*	1%	14µM*	-9%	14µM*
O=C(O)c1cccc(-n2cccc2/C=C2/NC(=O)N(c3ccc(Cl)cc3)C2=O)c1	?	?	-98*	3.2µM*	4.7µM*	1.4µM*	?	0.17µM*
